In PubChem BioAssay AID1159580 (chemical genetic matrix, 2015):
“And” between values parts separate entries of the source, which are not always exact repeats. Equal values may be shown once. Among all 5,500 compounds or so, about 2,000 (36%) were called active. Roughly 18% stayed inconclusive and do not appear here. Rule as the data show it: active = normalized growth mostly below about 0.91 (no sharp cut-off); inconclusive = no clear call, values can overlap the other calls; inactive = mostly above about 0.92. The list shows a part of the results.

Assay: chemical genetic growth profiling, strain panel (AID 1159580);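 also: tested at 20 µM; growth read once vehicle control cultures reached saturation at 30 °C; 1 = growth at the plate median or of vehicle wells; lower values mean less growth of the strain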
Conditions: S. cerevisiae deletion strains, growth OD

Measured: normalized growth

O=C(O)c1cc(=O)c(O)c2c(O)c(O)ccc2c1
inactive: locus YAL013W, strain DEP1, hits give low values 1 | locus YAL021C, strain ccr4, hits give low values 1.02 | locus YAL026C, strain drs2, hits give low values 0.993 | locus YAL030W, strain snc1, hits give low values 1 | locus YBL061C, strain skt5, hits give low values 0.998 | locus YBR009C, strain hhf1, hits give low values 0.989 | locus YBR021W, strain FUR4, hits give low values 0.991 | locus YBR023C, strain chs3, hits give low values 1 | locus YBR171W, strain sec66, hits give low values 0.985 | locus YBR229C, strain ROT2, hits give low values 1.01 | locus YBR231C, strain swc5, hits give low values 0.988 | locus YBR279W, strain paf1, hits give low values 0.993 | locus YCL011C, strain gbp2, hits give low values 0.996 | locus YCL016C, strain dcc1, hits give low values 1 | locus YCL029C, strain bik1, hits give low values 1.02 | locus YCL061C, strain MRC1, hits give low values 0.993 | locus YCL069W, strain vba3, hits give low values 0.998 | locus YCR088W, strain abp1, hits give low values 0.99 | locus YDL005C, strain med2, hits give low values 0.997 | locus YDL035C, strain GPR1, hits give low values 1 | locus YDL040C, strain nat1, hits give low values 1.01 | locus YDL074C, strain BRE1, hits give low values 0.995 | locus YDL101C, strain DUN1, hits give low values 1.01 | locus YDL134C, strain PPH21, hits give low values 1 | locus YDL185W, strain tfp1, hits give low values 0.998 | locus YDL192W, strain arf1, hits give low values 1.01 | locus YDR001C, strain nth1, hits give low values 0.997 | locus YDR069C, strain doa4, hits give low values 0.974 | locus YDR101C, strain arx1, hits give low values 1.02 | locus YDR137W, strain rgp1, hits give low values 0.907 | locus YDR150W, strain NUM1, hits give low values 1 | locus YDR159W, strain sac3, hits give low values 0.969 | locus YDR162C, strain NBP2, hits give low values 0.979 | locus YDR195W, strain ref2 0.957 | locus YDR297W, strain sur2, hits give low values 0.997 | locus YDR318W, strain mcm21, hits give low values 1.05 | locus YDR334W, strain swr1, hits give low values 0.984 | locus YDR335W, strain msn5, hits give low values 0.996 | locus YDR388W, hits give low values 1.03 | locus YDR392W, strain spt3, hits give low values 0.997 | locus YDR502C, strain sam2, hits give low values 1.02 | locus YEL003W, strain gim4, hits give low values 0.999 | locus YEL037C, strain rad23, hits give low values 1 | locus YEL061C, strain CIN8 (second series), hits give low values 1 | locus YEL061C, strain CIN8, hits give low values 1 | locus YER015W, strain faa2, hits give low values 0.989 | locus YER016W, strain bim1, hits give low values 0.999 | locus YER110C, hits give low values 1.03 | locus YER111C, strain swi4, hits give low values 0.986 | locus YER155C, strain BEM2 (second series), hits give low values 1.01 | locus YER155C, strain BEM2, hits give low values 1.02 | locus YER167W, strain BCK2, hits give low values 1.03 | locus YFR010W, strain ubp6, hits give low values 0.986 | locus YGL078C, strain dbp3, hits give low values 1.01 | locus YGL086W, strain mad1, hits give low values 1.02 | locus YGL167C, strain pmr1, hits give low values 1 | locus YGL173C, strain kem1, hits give low values 1 | locus YGL227W, strain vid30, hits give low values 0.979 | locus YGL240W, strain doc1, hits give low values 0.994 | locus YGL248W, strain PDE1, hits give low values 1 | locus YGL253W, strain hxk2, hits give low values 0.999 | locus YGR078C, strain PAC10, hits give low values 0.969 | locus YGR135W, strain pre9, hits give low values 0.993 | locus YGR229C, strain SMI1, hits give low values 0.977 | locus YGR252W, strain gcn5, hits give low values 1.03 | locus YHR013C, strain ard1, hits give low values 0.975 | locus YHR027C, strain rpn1, hits give low values 0.998 | locus YHR030C, strain SLT2, hits give low values 1.01 and 0.987 | locus YHR079C, strain IRE1 (second series), hits give low values 1.02 | locus YHR079C, strain IRE1, hits give low values 0.99 | locus YHR094C, strain hxt1, hits give low values 1.02 | locus YHR129C, strain ARP1, hits give low values 1.01 | locus YHR142W, strain chs7, hits give low values 1.02 | locus YHR200W, strain rpn10, hits give low values 1.03 | locus YIL066C, strain RNR3, hits give low values 1.03 | locus YIL073C, strain SPO22, hits give low values 1.14 | locus YIL125W, strain kgd1, hits give low values 1.01 | locus YIR030C, strain dcg1, hits give low values 1.03 | locus YJL092W, strain hpr5, hits give low values 0.998 | locus YJL095W, strain BCK1 (second series), hits give low values 1 | locus YJL095W, strain BCK1, hits give low values 0.999 and 0.991 | locus YJL115W, strain asf1, hits give low values 0.99 | locus YJL129C, strain trk1, hits give low values 1.04 | locus YJL134W, strain LCB3, hits give low values 1 | locus YJL154C, strain vps35, hits give low values 1 | locus YJL164C, strain tpk1, hits give low values 0.985 | locus YJL166W, strain qcr8, hits give low values 1 | locus YJL168C, strain set2, hits give low values 1.01 | locus YJL187C, strain SWE1 (second series), hits give low values 0.994 | locus YJL187C, strain SWE1, hits give low values 0.995 | locus YJR043C, strain POL32, hits give low values 1.04 | locus YJR066W, strain TOR1, hits give low values 0.892
